Assays:
Format in all cases: functional
Plasmodium falciparum [1] = assay: GSK_TCMDC: Inhibition of Plasmodium falciparum 3D7 in whole red blood cells, using parasite LDH activity as an index of growth. Test compounds present at 2uM
Plasmodium falciparum [2] = assay: GSK_TCMDC: Inhibition of Plasmodium falciparum Dd2 in whole red blood cells, using parasite LDH activity as an index of growth. Test compounds present at 2uM
HepG2 = assay: GSK_TCMDC: Percent inhibition of human HepG2 cell line. Test compounds present at 10uM.

Cc1cccc2nc(-c3ccc(-c4ccc(NC(=O)CN5CCN(C)CC5)cc4)s3)[nH]c12
Inhibition (Plasmodium falciparum [1]): 95%
Inhibition (Plasmodium falciparum [2]): 86%
Inhibition (HepG2): 56%

Cc1ccc2[nH]c(-c3cc(-c4cccc(C#N)c4)cnc3N)nc2c1.O=C(O)C(F)(F)F
Inhibition (Plasmodium falciparum [1]): 100%
Inhibition (Plasmodium falciparum [2]): 99%
Inhibition (HepG2): 40%

O=C(Nc1cccc(CN2CCCN(Cc3ccc4c(c3)OCO4)CC2)c1)c1ccc(Cl)c(Cl)c1.O=C(O)C(F)(F)F
Inhibition (Plasmodium falciparum [1]): 92%
Inhibition (Plasmodium falciparum [2]): 10%
Inhibition (HepG2): 34%

O=C(NC1CC1)c1cnc(N2CCC(OCc3ccccc3)CC2)c(Cl)c1.O=C(O)C(F)(F)F
Inhibition (Plasmodium falciparum [1]): 90%
Inhibition (Plasmodium falciparum [2]): 71%
Inhibition (HepG2): 0%

COc1cccc(NC(=O)Nc2ccc(C)c(-c3ccc(C(=O)Nc4ccncc4)cc3)c2)c1
Inhibition (Plasmodium falciparum [1]): 99%
Inhibition (Plasmodium falciparum [2]): 64%
Inhibition (HepG2): 45%

Nc1nc2ccc(S(=O)(=O)Nc3ccc(C(=O)N[C@@H](CCC(=O)O)C(=O)O)c(F)c3)cc2c(=O)[nH]1
Inhibition (Plasmodium falciparum [1]): 97%
Inhibition (Plasmodium falciparum [2]): 16%
Inhibition (HepG2): 37%

CN(C)c1ccc(CN2CCC(NC(=O)c3ccc(-c4ccccc4Cl)s3)CC2)cc1.O=C(O)C(F)(F)F
Inhibition (Plasmodium falciparum [1]): 82%
Inhibition (Plasmodium falciparum [2]): 27%
Inhibition (HepG2): 35%

O=C(c1ccc(-c2cccc(-c3nc4cc(C(F)(F)F)ccc4[nH]3)c2)cc1)N1CCCCC1CN1CCC(O)C1 (stereo unspecified)
Inhibition (Plasmodium falciparum [1]): 100%
Inhibition (Plasmodium falciparum [2]): 98%
Inhibition (HepG2): 29%

Cc1nc(Nc2ccc(C)c(Cl)c2)c2c(C)noc2n1
Inhibition (Plasmodium falciparum [1]): 94%
Inhibition (Plasmodium falciparum [2]): 72%
Inhibition (HepG2): 0%

CCN1CCC(N(Cc2ccc(-c3ccc(C(F)(F)F)cc3)cc2)C(=O)Cn2c(SCc3ccc(F)cc3)nc(=O)c3c2CCC3)CC1.O=C(O)C(O)C(O)C(=O)O
Inhibition (Plasmodium falciparum [1]): 90%
Inhibition (Plasmodium falciparum [2]): 96%
Inhibition (HepG2): 46%

COc1ccc2nc(-c3ccc(C(=O)NCCCN4CCN(c5cc(Cl)ccc5OC)CC4)cc3)[nH]c2c1
Inhibition (Plasmodium falciparum [1]): 97%
Inhibition (Plasmodium falciparum [2]): 53%
Inhibition (HepG2): 0%

Nc1nccc2ccc(-c3cccc4ncccc34)cc12.O=C(O)C(F)(F)F
Inhibition (Plasmodium falciparum [1]): 98%
Inhibition (Plasmodium falciparum [2]): 94%
Inhibition (HepG2): 40%

COc1ccc2ncc(F)c([C@@H](O)CN3CCC(NCc4cc5c(cn4)OCS5)CC3)c2c1.Cl
Inhibition (Plasmodium falciparum [1]): 100%
Inhibition (Plasmodium falciparum [2]): 98%
Inhibition (HepG2): 16%

CN(CC(=O)Nc1cc(C(F)(F)F)ccc1-n1cncn1)Cc1nc2ccccc2s1
Inhibition (Plasmodium falciparum [1]): 87%
Inhibition (Plasmodium falciparum [2]): 64%
Inhibition (HepG2): 3%

Cc1ccc(C(=O)NC2CC2)cc1-c1ccc2c(cnn2S(=O)(=O)c2ccc(F)cc2)c1
Inhibition (Plasmodium falciparum [1]): 93%
Inhibition (Plasmodium falciparum [2]): 69%
Inhibition (HepG2): 7%

O=C(NCC1COc2ccccc2O1)c1cnc2c(c1)nc(-c1c[nH]c(-c3ccccc3)n1)n2CCSCc1c(F)cccc1Cl (stereo unspecified)
Inhibition (Plasmodium falciparum [1]): 95%
Inhibition (Plasmodium falciparum [2]): 10%
Inhibition (HepG2): 6%

CN(C)Cc1cccc(-c2ccc(NC(=O)c3ccc4c(=O)n(Cc5ccoc5)cnc4c3)cc2)c1
Inhibition (Plasmodium falciparum [1]): 98%
Inhibition (Plasmodium falciparum [2]): 9%
Inhibition (HepG2): 54%

CCc1ccc(C2CCN(CCCCNC(=O)c3ccc(-c4ccc(C(F)(F)F)cc4)cc3)CC2)c(OCCO)c1.Cl
Inhibition (Plasmodium falciparum [1]): 100%
Inhibition (Plasmodium falciparum [2]): 69%
Inhibition (HepG2): 82%

COC(=O)c1cccc(CNCc2cccc(-c3ccc(-c4nc5ccccc5[nH]4)s3)c2)c1.O=C(O)C(F)(F)F
Inhibition (Plasmodium falciparum [1]): 93%
Inhibition (Plasmodium falciparum [2]): 59%
Inhibition (HepG2): 0%

CC(C)NC(=O)c1cccc(-c2ccc(OCCN3CCCC3c3cc4ccccc4[nH]3)cc2)c1 (stereo unspecified)
Inhibition (Plasmodium falciparum [1]): 100%
Inhibition (Plasmodium falciparum [2]): 34%
Inhibition (HepG2): 25%

COc1ccccc1C1CN(CCNC(=O)c2nc(C)c[nH]2)Cc2ccccc2O1 (stereo unspecified)
Inhibition (Plasmodium falciparum [1]): 90%
Inhibition (Plasmodium falciparum [2]): 86%
Inhibition (HepG2): 4%

COc1ccc2nccc([C@@H](O)CN3C4CCC3CC(NCc3ccc5c(n3)NC(=O)CS5)C4)c2n1.Cl (stereo partly specified)
Inhibition (Plasmodium falciparum [1]): 99%
Inhibition (Plasmodium falciparum [2]): 11%
Inhibition (HepG2): 0%

O=C(NCc1cccc(C(F)(F)F)c1)C1CCCN(C(=O)c2ccc(O)c(-c3ccc(Cl)c(Cl)c3)c2)C1 (stereo unspecified)
Inhibition (Plasmodium falciparum [1]): 94%
Inhibition (Plasmodium falciparum [2]): 32%
Inhibition (HepG2): 1%

CC(Sc1nc2sccc2c(=O)n1C)C(=O)Nc1ccc2c(c1)OCO2 (stereo unspecified)
Inhibition (Plasmodium falciparum [1]): 100%
Inhibition (Plasmodium falciparum [2]): 100%
Inhibition (HepG2): 5%

c1ccc(CN2CCC(NCc3cccc(-c4cncc5ccccc45)c3)CC2)cc1
Inhibition (Plasmodium falciparum [1]): 92%
Inhibition (Plasmodium falciparum [2]): 11%
Inhibition (HepG2): 29%

COc1cc(N(C)Cc2cnc3nc(N)nc(N)c3n2)cc(OC)c1OC
Inhibition (Plasmodium falciparum [1]): 95%
Inhibition (Plasmodium falciparum [2]): 2%
Inhibition (HepG2): 32%

COc1cccc(C(=O)NC(c2ccc(Cl)cc2Cl)c2cc(Cl)c3cccnc3c2O)c1 (stereo unspecified)
Inhibition (Plasmodium falciparum [1]): 100%
Inhibition (Plasmodium falciparum [2]): 76%
Inhibition (HepG2): 37%

— ChEMBL document CHEMBL1157539, “Thousands of chemical starting points for antimalarial lead identification” (Nature, 2010)
